Laboratory results as given in the supplement of paper PMC10037445.
The full ranking holds about 2,900 compounds; the median of “NF-kB SEAP reporter activity, fold change vs agonist alone” is about 0.99, and the highest 2% start at about 2.6. This is one part of a sample in which the highest values are shown more often than they occur.

What was measured:
RAW-Dual [1] = experiment: NF-kB SEAP reporter activity, fold change vs agonist alone; higher = enhanced NF-kB activity; settings: library stock concentration (final ~1000-fold dilution): 10 mM
In short: (§1)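 Library stock was pin-tooled at 50 nL into 384-well plates of RAW-Dual macrophages (50,000 cells/well, DMEM), followed 1 h later by a PRR agonist, and the cells were kept at 37 °C, 5% CO2. Supernatant collected after 20 hours was read for IRF by QuantiLuc luminescence and for NF-κB by QuantiBlue absorbance at 620 nm. Reporter activity is fold change over agonist-alone wells, and a well counted as cytotoxic when its IncuCyte confluency was below 70% of agonist controls in both mask sets.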

RAW-Dual [2] = experiment: NF-kB SEAP reporter activity, fold change vs agonist alone; cytotoxicity flag (confluency mask): not cytotoxic; higher = enhanced NF-kB activity
In short: as §1

RAW-Dual [3] = experiment: NF-kB SEAP reporter activity, fold change vs agonist alone; cytotoxicity flag (confluency mask): cytotoxic (confluency <70% of control); higher = enhanced NF-kB activity
In short: as §1

[4] = cytotoxicity flag (confluency mask): not cytotoxic, agonist: Imiquimod (TLR7) […]
[5] = cytotoxicity flag (confluency mask): not cytotoxic, agonist: MPLA (TLR4) […]
[6] = agonist: ODN 1826 (TLR9) 0.5 ug/mL
[7] = agonist: Pam2CSK4 (TLR2/6) 0.1 ug/mL
[8] = agonist: Pam3CSK4 (TLR2/1) 0.1 ug/mL

CC1OC(OC2C(Oc3cc(O)c(C(=O)CCc4ccc(O)cc4)c(O)c3)OC(CO)C(O)C2O)C(O)C(O)C1O (centres undefined)
NF-kB SEAP reporter activity (RAW-Dual [1]; [4]): 0.957
NF-kB SEAP reporter activity (RAW-Dual [1]; [5]): 1.03

CC1OC(OC2C(Oc3cc(O)c(C(=O)CCc4ccc(O)cc4)c(O)c3)OC(CO)C(O)C2O)C(O)C(O)C1O (centres undefined) (library stock concentration (final ~1000-fold dilution): 10 mM)
NF-kB SEAP reporter activity (RAW-Dual [2]; agonist: LPS (TLR4) 0.1 ug/mL): 0.867
NF-kB SEAP reporter activity (RAW-Dual [2]; [6]): 0.991
NF-kB SEAP reporter activity (RAW-Dual [2]; [7]): 0.784
NF-kB SEAP reporter activity (RAW-Dual [2]; [8]): 1.06

O=c1c(-c2ccc(O)cc2)coc2cc(OC3OC(CO)C(O)C(O)C3O)ccc12 (centres undefined) (library stock concentration (final ~1000-fold dilution): 10 mM)
NF-kB SEAP reporter activity (RAW-Dual [2]; agonist: LPS (TLR4) 0.1 ug/mL): 1.62
NF-kB SEAP reporter activity (RAW-Dual [2]; [6]): 1.17
NF-kB SEAP reporter activity (RAW-Dual [2]; [7]): 1.25
NF-kB SEAP reporter activity (RAW-Dual [2]; [8]): 1.38

O=c1c(-c2ccc(O)cc2)coc2cc(OC3OC(CO)C(O)C(O)C3O)ccc12 (centres undefined)
NF-kB SEAP reporter activity (RAW-Dual [1]; [4]): 1.08
NF-kB SEAP reporter activity (RAW-Dual [1]; [5]): 1.08

CN(CC(=O)N(Cc1ccc(C2CCCCC2)cc1)c1ccc(C(=O)NO)cc1)S(=O)(=O)c1c(F)c(F)c(F)c(F)c1F (library stock concentration (final ~1000-fold dilution): 10 mM)
NF-kB SEAP reporter activity (RAW-Dual [2]; agonist: LPS (TLR4) 0.1 ug/mL): 0.324
NF-kB SEAP reporter activity (RAW-Dual [2]; [6]): 1.53
NF-kB SEAP reporter activity (RAW-Dual [2]; [7]): 0.374
NF-kB SEAP reporter activity (RAW-Dual [2]; [8]): 0.284

CN(CC(=O)N(Cc1ccc(C2CCCCC2)cc1)c1ccc(C(=O)NO)cc1)S(=O)(=O)c1c(F)c(F)c(F)c(F)c1F
NF-kB SEAP reporter activity (RAW-Dual [1]; [4]): 1.3
NF-kB SEAP reporter activity (RAW-Dual [1]; [5]): 1.02

CNCc1ccc(-c2cc(-c3nc(-c4ccc(S(=O)(=O)C(C)C)cc4)cnc3N)on2)cc1 (library stock concentration (final ~1000-fold dilution): 10 mM)
NF-kB SEAP reporter activity (RAW-Dual [2]; agonist: LPS (TLR4) 0.1 ug/mL): 1.06
NF-kB SEAP reporter activity (RAW-Dual [2]; [6]): 0.943
NF-kB SEAP reporter activity (RAW-Dual [2]; [7]): 0.871
NF-kB SEAP reporter activity (RAW-Dual [2]; [8]): 1.05

CN1CCN(S(=O)(=O)c2ccc(-c3cnc(N)c(C(=O)Nc4cccnc4)n3)cc2)CC1
NF-kB SEAP reporter activity (RAW-Dual [1]; [4]): 1.5
NF-kB SEAP reporter activity (RAW-Dual [1]; [5]): 2.5

CS(=O)(=O)O.Cc1ccc(NC(=O)c2ccc(CN3CCN(C)CC3)cc2)cc1Nc1nccc(-c2cccnc2)n1
NF-kB SEAP reporter activity (RAW-Dual [1]; cytotoxicity flag (confluency mask): cytotoxic (confluency <70% of control), agonist: Imiquimod (TLR7) […]): 1.24
NF-kB SEAP reporter activity (RAW-Dual [1]; cytotoxicity flag (confluency mask): cytotoxic (confluency <70% of control), agonist: MPLA (TLR4) […]): 1.46

CS(=O)(=O)c1ccc(-c2cnc(N)c(C(=O)Nc3ccccc3)n2)cc1
NF-kB SEAP reporter activity (RAW-Dual [1]; [4]): 1.45
NF-kB SEAP reporter activity (RAW-Dual [1]; [5]): 2.21

CS(=O)(=O)c1ccc(-c2cnc(N)c(C(=O)Nc3ccccc3)n2)cc1 (library stock concentration (final ~1000-fold dilution): 10 mM)
NF-kB SEAP reporter activity (RAW-Dual [2]; agonist: LPS (TLR4) 0.1 ug/mL): 4.61
NF-kB SEAP reporter activity (RAW-Dual [2]; [6]): 0.67
NF-kB SEAP reporter activity (RAW-Dual [2]; [7]): 1.02
NF-kB SEAP reporter activity (RAW-Dual [2]; [8]): 1.48

CS(=O)(=O)c1ccc(C(=O)Nc2ccc(Cl)c(-c3ccccn3)c2)c(Cl)c1
NF-kB SEAP reporter activity (RAW-Dual [1]; [4]): 1.07
NF-kB SEAP reporter activity (RAW-Dual [1]; [5]): 0.945

CNCc1ccc(-c2cc(-c3nc(-c4ccc(S(=O)(=O)C(C)C)cc4)cnc3N)on2)cc1
NF-kB SEAP reporter activity (RAW-Dual [1]; [4]): 0.858
NF-kB SEAP reporter activity (RAW-Dual [1]; [5]): 0.98

CS(=O)(=O)O.Cc1ccc(NC(=O)c2ccc(CN3CCN(C)CC3)cc2)cc1Nc1nccc(-c2cccnc2)n1 (library stock concentration (final ~1000-fold dilution): 10 mM)
NF-kB SEAP reporter activity (RAW-Dual [3]; agonist: LPS (TLR4) 0.1 ug/mL): 1.29
NF-kB SEAP reporter activity (RAW-Dual [3]; [6]): 0.201
NF-kB SEAP reporter activity (RAW-Dual [3]; [7]): 1.13
NF-kB SEAP reporter activity (RAW-Dual [3]; [8]): 1.25

CC(C)(C)c1ccc(S(=O)(=O)NCc2ccc(C(=O)Nc3cccnc3)cc2)cc1
NF-kB SEAP reporter activity (RAW-Dual [1]; [4]): 0.865
NF-kB SEAP reporter activity (RAW-Dual [1]; [5]): 0.908

CN1CCN(S(=O)(=O)c2ccc(-c3cnc(N)c(C(=O)Nc4cccnc4)n3)cc2)CC1 (library stock concentration (final ~1000-fold dilution): 10 mM)
NF-kB SEAP reporter activity (RAW-Dual [2]; agonist: LPS (TLR4) 0.1 ug/mL): 4.28
NF-kB SEAP reporter activity (RAW-Dual [2]; [6]): 2.61
NF-kB SEAP reporter activity (RAW-Dual [2]; [7]): 1.11
NF-kB SEAP reporter activity (RAW-Dual [2]; [8]): 2.07

CC(C)(C)c1ccc(S(=O)(=O)NCc2ccc(C(=O)Nc3cccnc3)cc2)cc1 (library stock concentration (final ~1000-fold dilution): 10 mM)
NF-kB SEAP reporter activity (RAW-Dual [2]; agonist: LPS (TLR4) 0.1 ug/mL): 0.67
NF-kB SEAP reporter activity (RAW-Dual [2]; [6]): 1.1
NF-kB SEAP reporter activity (RAW-Dual [2]; [7]): 0.834
NF-kB SEAP reporter activity (RAW-Dual [2]; [8]): 0.706

CS(=O)(=O)c1ccc(C(=O)Nc2ccc(Cl)c(-c3ccccn3)c2)c(Cl)c1 (library stock concentration (final ~1000-fold dilution): 10 mM)
NF-kB SEAP reporter activity (RAW-Dual [2]; agonist: LPS (TLR4) 0.1 ug/mL): 1.19
NF-kB SEAP reporter activity (RAW-Dual [2]; [6]): 1.4
NF-kB SEAP reporter activity (RAW-Dual [2]; [7]): 0.898
NF-kB SEAP reporter activity (RAW-Dual [2]; [8]): 1.01
